Assay results taken from PubChem BioAssay AID2515 (National Center for Advancing Translational Sciences (NCATS), 2010).
Results filed as inconclusive are left out. Calls of active or inactive are those of the source. Calls follow the shape of the dose curve; as a rule, active = well fitted inhibition curve with a large enough effect; inconclusive = small, poorly fitted or top-dose-only effect; inactive = flat fitted curve, though single readings scatter.

Target: Luciferin 4-monooxygenase (Photinus pyralis) (UniProt P08659)
Sequence (P08659 whole entry, looked up, canonical isoform): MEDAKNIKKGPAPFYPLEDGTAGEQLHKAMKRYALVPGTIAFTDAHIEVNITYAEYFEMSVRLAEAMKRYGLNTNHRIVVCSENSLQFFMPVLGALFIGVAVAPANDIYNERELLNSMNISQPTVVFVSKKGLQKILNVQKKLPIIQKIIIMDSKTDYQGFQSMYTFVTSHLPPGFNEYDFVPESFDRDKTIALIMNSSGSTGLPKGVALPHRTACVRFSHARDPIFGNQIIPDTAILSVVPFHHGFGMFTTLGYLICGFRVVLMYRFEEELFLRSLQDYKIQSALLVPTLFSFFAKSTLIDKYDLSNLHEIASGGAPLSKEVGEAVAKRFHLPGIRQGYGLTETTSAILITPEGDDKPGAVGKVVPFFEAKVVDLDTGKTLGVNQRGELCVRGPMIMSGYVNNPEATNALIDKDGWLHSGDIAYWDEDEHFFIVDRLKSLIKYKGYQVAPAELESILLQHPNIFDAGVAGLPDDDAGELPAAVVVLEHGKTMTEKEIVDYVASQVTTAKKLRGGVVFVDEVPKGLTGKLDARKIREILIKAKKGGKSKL
Assay: Counterscreen Assay for Enhancers of SMN2 Splice Variant Expression: Interaction with Luciferase Reporter for Probe SAR
Conditions: purified firefly luciferase, luminescence inhibition; series mostly up to 51 µM; activity, negative = inhibition: at the top concentration
Source text: NIH Chemical Genomics Center [NCGC] NIH Molecular Libraries Probe Production centers Network [MLPCN] MLPCN Grant: R03 MH084179-01 Assay Submitter (PI): Elliot Androphy NCGC Assay Overview: Spinal muscular atrophy (SMA) is caused by insufficient levels of the survival motor neuron protein SMN. The SMN locus on chromosome 5q13 contains two inverted copies of SMN called SMN1 and SMN2 which are 99% identical at the amino acid level. SMN1 is a fully functional protein and SMN2 skips exon 7 90% of the time. Skipping of exon 7 produces non-functional protein product. 10% of the SMN2 protein includes exon 7 and is fully functional. In the SMA disease state, mutations in the SMN1 locus are the cause of the disease state. Because only 10% of SMN2 is of the fully functional form, it is not sufficient to overcome the deficiency produced by the loss of the SMN1 product. A therapy that either increases the amount of SMN2 product made increases the inclusion of exon 7 has been proposed for the treatment of SMA. We have designed an assay to identify small molecules that can increase the amount of functional SMN2 product by appending a luciferase reporter gene after the native SMN2 gene, such that inclusion of exon 7 in the expressed product places the luciferase sequence in frame, thus generating functional luciferase enzyme. One potential source of false positives in the primary screening assay is stabilization of the reporter luciferase via direct binding. This assay attempts to identify such compounds by screening directly for luciferase activity in the absence of the cellular system.
NCGC Assay Protocol Summary: The primary screen utilizes a luciferase reporter gene assay, combining the promoter and splicing based cassettes in tandem with the major portion of the native SMN1 cDNA, and then transfected into HEK293 cells. Compounds that modulate luciferase signal presumably modulate expression of […]. In this assay, we utilize purified firefly luciferase in lieu of a cellular reporter to identify compounds interacting directly with luciferase in the primary screen. Sequence, Parameter, Value, Description (1) Reagent, 2.5 uL, Enzyme in buffer (note A) (2) Compound, 23 nL, From stock solutions (3) Time, 5 minutes, Room temp (4) Reagent#2.5 ul, Luciferase detection reagent (note B) (5) Detector, 1 sec integrate, Luminescent read on Viewlux (note C) Sigma enzyme (1 mg) considered to be MW 61,000 diluted in 357 ul assay buffer to 50 uM stock. A - Enzyme and buffer consists of 50 mM Tris-acetate pH 7.6, 10 mM Mg acetate 0.05% BSA, 0.01% Tween and 5 nM firefly luciferase B - Detection reagent = britelite plus diluted 1:10 in PBS C - Viewlux settings were 1 second integration medium sensitivity Keywords: Spinal muscular atrophy, SMA, SMN2, high throughput screening, MLSMR, MLPCN, NIH Roadmap, qHTS and NCGC

Row | SMILES | Potency | activity, negative = inhibition
1 | NC(=O)C1CCN(c2nc(-c3ccccc3F)cs2)CC1 | 35.7 µM (active) | 
2 | Cc1noc(C)c1-c1csc(N2CCC(C(N)=O)CC2)n1 |  | -12.3% (inactive)
3 | NC(=O)C1CCN(c2nc(-c3ccccc3N)cs2)CC1 |  | -14% (inactive)
4 | NC(=O)C1CCN(c2nc(-c3ccc(F)cc3)cs2)CC1 | 28.4 µM (active) | 
5 | NC(=O)C1CCN(c2nc(-c3ccc4c(c3)OCCO4)cs2)CC1 | 4.5 µM (active) | 
6 | NC(=O)C1CCN(c2nc(-c3ccc4ccccc4c3)cs2)CC1 | 31.8 µM (active) | 
7 | NC(=O)C1CCN(c2nc(-c3ccccc3C(F)(F)F)cs2)CC1 |  | -15.8% (inactive)
8 | Cn1ccc2cc(-c3csc(N4CCC(C(N)=O)CC4)n3)ccc21 | 10.1 µM (active) | 
9 | CN(C)c1cccc(-c2csc(N3CCC(C(N)=O)CC3)n2)c1 | 12.7 µM (active) | 
10 | NC(=O)C1CCN(c2nc(-c3cccnc3)cs2)CC1 |  | -12.3% (inactive)
11 | NC(=O)C1CCN(c2nc(-c3ccc(Br)cc3)cs2)CC1 | 40.1 µM (active) | 
12 | NC(=O)C1CCN(c2nc(-c3cc4ccccc4o3)cs2)CC1 | 31.8 µM (active) | 
13 | CN(C)C(=O)c1cccc(-c2csc(N3CCC(C(N)=O)CC3)n2)c1 |  | -19.3% (inactive)
14 | CS(=O)(=O)c1cccc(-c2csc(N3CCC(C(N)=O)CC3)n2)c1 |  | -14% (inactive)
15 | CN(C)c1ccccc1-c1csc(N2CCC(C(N)=O)CC2)n1 |  | -14% (inactive)
16 | Cc1ccc(-c2csc(N3CCC(C(N)=O)CC3)n2)cc1 | 12.7 µM (active) | 
17 | NC(=O)C1CCN(c2nc(-c3cccc(N)c3)cs2)CC1 |  | -24.6% (inactive)
18 | CS(=O)(=O)c1ccccc1-c1csc(N2CCC(C(N)=O)CC2)n1 |  | -16.9% (inactive)
